The full list was thinned out, with the strongest signals kept by preference.
How the values were obtained:
Test in all cases: glycan array binding signal (z-score within array); higher = stronger binding
Details in all cases: glycan notation: IUPAC condensed, linker removed
[1] = molecular target: Fuc(a1-2)Gal(b1-3)GlcNAc(b1-2)Man(a1-3)[Fuc(a1-2)Gal(b1-3)GlcNAc(b1-2)Man(a1-6)]Man(b1-4)GlcNAc(b1-4)GlcNAc
Summary of the method: (§1)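 Glycan array data were curated from 3228 arrays in the Consortium for Functional Glycomics database and kept only where the protein sequence was available. Glycan names were converted to IUPAC-condensed notation, and columns mapping to the same glycan were averaged. The binding signal is a within-array Z-score, averaged across arrays of the same protein sequence at different concentrations or buffers and across linkers. Negative Z-scores can be read as non-binding.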

[2] = molecular target: Fuc(a1-2)Gal(b1-3)GlcNAc(b1-3)Gal(b1-4)Glc
Summary of the method: as §1

[3] = molecular target: Fuc(a1-2)Gal(b1-4)GlcNAc
Summary of the method: as §1

[4] = molecular target: Fuc(a1-2)Gal(b1-4)GlcNAc(b1-2)[Fuc(a1-2)Gal(b1-4)GlcNAc(b1-4)]Man(a1-3)[Fuc(a1-2)Gal(b1-4)GlcNAc(b1-2)Man(a1-6)]Man(b1-4)GlcNAc(b1-4)GlcNAc
Summary of the method: as §1

[5] = molecular target: Fuc(a1-2)Gal6S(b1-3)GlcNAc
Summary of the method: as §1

[6] = molecular target: Fuc(a1-2)[Gal(a1-3)]Gal
Summary of the method: as §1

[7] = molecular target: Fuc(a1-2)[Gal(a1-3)]Gal(b1-3)GalNAc
Summary of the method: as §1

[8] = molecular target: Fuc(a1-2)[Gal(a1-3)]Gal(b1-4)GlcNAc(b1-2)Man(a1-3)[Fuc(a1-2)[Gal(a1-3)]Gal(b1-4)GlcNAc(b1-2)Man(a1-6)]Man(b1-4)GlcNAc(b1-4)[Fuc(a1-6)]GlcNAc
Summary of the method: as §1

[9] = molecular target: Fuc(a1-2)[Gal(a1-3)]Gal(b1-4)GlcNAc(b1-6)GalNAc
Summary of the method: as §1

[10] = molecular target: Fuc(a1-2)[Gal(a1-3)]Gal(b1-4)[Fuc(a1-3)]Glc
Summary of the method: as §1

[11] = molecular target: Fuc(a1-2)[Gal(a1-3)]Gal(b1-4)[Fuc(a1-3)]GlcNAc(b1-3)GalNAc
Summary of the method: as §1

[12] = molecular target: Fuc(a1-2)[GalNAc(a1-3)]Gal(b1-3)GlcNAc
Summary of the method: as §1

[13] = molecular target: Fuc(a1-3)[Gal(b1-4)]GlcNAc(b1-2)Man
Summary of the method: as §1

[14] = molecular target: Fuc(a1-3)[Gal(b1-4)]GlcNAc(b1-3)Gal(b1-3)[Fuc(a1-4)]GlcNAc
Summary of the method: as §1

[15] = molecular target: Fuc(a1-3)[Gal(b1-4)]GlcNAc(b1-3)GalNAc
Summary of the method: as §1

[16] = molecular target: Fuc(a1-3)[GalNAc(b1-4)]GlcNAc
Summary of the method: as §1

[17] = molecular target: Gal(a1-3)Gal(b1-3)GlcNAc(b1-3)GalNAc
Summary of the method: as §1

[18] = molecular target: Gal(a1-3)Gal(b1-4)GlcNAc(b1-2)Man(a1-3)[Gal(a1-3)Gal(b1-4)GlcNAc(b1-2)Man(a1-6)]Man(b1-4)GlcNAc(b1-4)GlcNAc
Summary of the method: as §1

[19] = molecular target: Gal(a1-3)GalNAc
Summary of the method: as §1

[20] = molecular target: Gal(a1-4)Gal(b1-4)Glc
Summary of the method: as §1

[21] = molecular target: Gal(b1-2)Gal
Summary of the method: as §1

[22] = molecular target: Gal(b1-3)Gal(b1-4)GlcNAc
Summary of the method: as §1

[23] = molecular target: Gal(b1-3)GalNAc(a1-3)[Fuc(a1-2)]Gal(b1-4)Glc
Summary of the method: as §1

[24] = molecular target: Gal(b1-3)GlcNAc(b1-2)Man
Summary of the method: as §1

[25] = molecular target: Gal(b1-3)GlcNAc(b1-3)Gal(b1-4)GlcNAc(b1-3)Gal(b1-4)GlcNAc(b1-2)[Gal(b1-3)GlcNAc(b1-3)Gal(b1-4)GlcNAc(b1-3)Gal(b1-4)GlcNAc(b1-6)]Man(a1-6)[Gal(b1-3)GlcNAc(b1-3)Gal(b1-4)GlcNAc(b1-3)Gal(b1-4)GlcNAc(b1-2)Man(a1-3)]Man(b1-4)GlcNAc(b1-4)[Fuc(a1-6)]GlcNAc
Summary of the method: as §1

[26] = molecular target: Gal(b1-3)[Neu5Ac(a2-6)]GlcNAc(b1-6)Gal(b1-4)Glc
Summary of the method: as §1

[27] = molecular target: Gal(b1-4)GlcNAc(b1-2)Man
Summary of the method: as §1

[28] = molecular target: Gal(b1-4)GlcNAc(b1-2)[Gal(b1-4)GlcNAc(b1-4)]Man(a1-3)[GlcNAc(b1-4)][Gal(b1-4)GlcNAc(b1-2)Man(a1-6)]Man(b1-4)GlcNAc(b1-4)GlcNAc
Summary of the method: as §1

[29] = molecular target: Gal(b1-4)GlcNAc(b1-3)Gal(b1-4)GlcNAc(b1-2)[Gal(b1-4)GlcNAc(b1-3)Gal(b1-4)GlcNAc(b1-6)]Man(a1-6)[Gal(b1-4)GlcNAc(b1-3)Gal(b1-4)GlcNAc(b1-2)Man(a1-3)]Man(b1-4)GlcNAc(b1-4)[Fuc(a1-6)]GlcNAc
Summary of the method: as §1

[30] = molecular target: Gal(b1-4)GlcNAc(b1-3)Gal(b1-4)GlcNAc(b1-3)Gal(b1-4)GlcNAc(b1-2)Man(a1-3)[Gal(b1-4)GlcNAc(b1-3)Gal(b1-4)GlcNAc(b1-3)Gal(b1-4)GlcNAc(b1-2)Man(a1-6)]Man(b1-4)GlcNAc(b1-4)GlcNAc
Summary of the method: as §1

B1: Gal 1 (Mus musculus), P16045 (protein)
chain: MACGLVASNLNLKPGECLKVRGEVASDAKSFVLNLGKDSNNLCLHFNPRFNAHGDANTIVCNTKEDGTWGTEHREPAFPFQPGSITEVCITFDQADLTIKLPDGHEFKFPNRLNMEAINYMAADGDFKIKCVAFE
For B1, the “glycan array binding signal (z-score)” value [1] was 0.069, the “glycan array binding signal (z-score)” value [2] was -0.229 and the “glycan array binding signal (z-score)” value [3] was -0.279. For the same binder, the “glycan array binding signal (z-score)” value [4] was 0.547, the “glycan array binding signal (z-score)” value [5] was -0.468 and the “glycan array binding signal (z-score)” value [6] was -0.365. The “glycan array binding signal (z-score)” value [7] was -0.363, the “glycan array binding signal (z-score)” value [8] was 0.008 and the “glycan array binding signal (z-score)” value [9] was -0.106. The “glycan array binding signal (z-score)” value [10] was -0.455, the “glycan array binding signal (z-score)” value [11] was -0.325 and the “glycan array binding signal (z-score)” value [12] was -0.394. The “glycan array binding signal (z-score)” value [13] was -0.075, the “glycan array binding signal (z-score)” value [14] was -0.064 and the “glycan array binding signal (z-score)” value [15] was -0.264. The “glycan array binding signal (z-score)” value [16] was -0.277, the “glycan array binding signal (z-score)” value [17] was -0.23 and the “glycan array binding signal (z-score)” value [18] was 4.96. For the same binder, the “glycan array binding signal (z-score)” value [19] was -0.186, the “glycan array binding signal (z-score)” value [20] was -0.376 and the “glycan array binding signal (z-score)” value [21] was 0.468. For the same binder, the “glycan array binding signal (z-score)” value [22] was -0.195, the “glycan array binding signal (z-score)” value [23] was -0.41 and the “glycan array binding signal (z-score)” value [24] was -0.113. The “glycan array binding signal (z-score)” value [25] was 2.97, the “glycan array binding signal (z-score)” value [26] was -0.078 and the “glycan array binding signal (z-score)” value [27] was -0.253. The “glycan array binding signal (z-score)” value [28] was 0.891, the “glycan array binding signal (z-score)” value [29] was 3.02 and the “glycan array binding signal (z-score)” value [30] was 2.85.

From the supplement of paper PMC8728848
